# Screens (PubChem)
# Most compounds without a hit are left out; they make up all but 7.4% or so of the library.
# p53 reactivator = re-activators of mutant p53; H1299 p53-A138V BP100-luciferase reporter, luminescence, 24 h; Potency, µM (highest dose often 92.2 µM), for inactives: at the highest dose activity change, positive = activation, most hits filed as activators; 0.063% of 320,000 active; also: % of control where 0% means no effect; nearly all actives have a fitted effect of over 45% in size
#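 H1299 (p53-null), stable ts p53-A138V + BP100-Luc; 1000 cells/well, Opti-MEM/10% FBS; cpd 4 pt, 1:5; 24 h, 37 deg C, 5% CO2; detection reagent 10 min RT; luminescence.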
# ELG1 genotox = induces genotoxicity in HEK293T cells with luciferase-tagged ELG1; HEK293T ELG1-luciferase reporter, luminescence, 16 h; Potency, µM (top dose mostly 46 µM), for inactives: top-dose activity change, positive = activation, most hits filed as activators; 1.3% of 330,000 active; AID 504466; also: % of control where 0% means no effect; nearly all actives have a fitted effect of over 60% in size
#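 Reporter readout depends on ELG1 protein level, which increases with genetic stress. After 16 hr compound exposure at 37 °C, luciferase activity was quantified using ONE-Glo.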
# Rab9 promoter act = activators of Rab9 promoter. 2.8% of 320,000 active. Huh7 Rab9 promoter-luciferase reporter, luminescence, 24 h. Potency, µM (titrated, usually from 9.22 µM), inactives show at the highest dose activation, negative = inhibition, most hits filed as activators; also: % of control where 0% means no effect; nearly all actives have a fitted effect of over 60% in size
#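 Cells were plated at 1500 per well in reduced-serum medium with 10% FBS and left 2 h. Compound in DMSO was then added for 24 h at 37 °C. Reporter signal was read by luminescence after 10 min with luciferase detection reagent.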
# NPC1 promoter act = activates the NPC1 promoter; Huh7 NPC1 promoter luciferase reporter, 24 h; Potency, µM (top dose mostly 9.22 µM), inactives show top-dose activation, usual class: activators; 2.4% of 320,000 active; AID 485313; also: % of control where 0% means no effect; nearly all actives have a fitted effect of over 60% in size
#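 Readout is luciferase luminescence, reflecting NPC1 promoter activation in stably transfected Huh7 cells after 24 h compound exposure at 37 °C in reduced-serum medium with 10% FBS.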
# FLuc modulator = firefly luciferase modulation, counter-screen for miR-21 project; P08659; purified FLuc, Km substrates, luminescence inhibition; Potency, µM (highest dose often 57.5 µM), inactives show at the top dose activity change, negative = inhibition, usual class: inhibitors; 6.9% of 360,000 active; AID 588342;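 also: plate controls were vehicle for no effect and reference inhibitor for full effect; nearly all actives have a fitted effect of over 55% in size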
# Target sequence (P08659 whole entry, looked up): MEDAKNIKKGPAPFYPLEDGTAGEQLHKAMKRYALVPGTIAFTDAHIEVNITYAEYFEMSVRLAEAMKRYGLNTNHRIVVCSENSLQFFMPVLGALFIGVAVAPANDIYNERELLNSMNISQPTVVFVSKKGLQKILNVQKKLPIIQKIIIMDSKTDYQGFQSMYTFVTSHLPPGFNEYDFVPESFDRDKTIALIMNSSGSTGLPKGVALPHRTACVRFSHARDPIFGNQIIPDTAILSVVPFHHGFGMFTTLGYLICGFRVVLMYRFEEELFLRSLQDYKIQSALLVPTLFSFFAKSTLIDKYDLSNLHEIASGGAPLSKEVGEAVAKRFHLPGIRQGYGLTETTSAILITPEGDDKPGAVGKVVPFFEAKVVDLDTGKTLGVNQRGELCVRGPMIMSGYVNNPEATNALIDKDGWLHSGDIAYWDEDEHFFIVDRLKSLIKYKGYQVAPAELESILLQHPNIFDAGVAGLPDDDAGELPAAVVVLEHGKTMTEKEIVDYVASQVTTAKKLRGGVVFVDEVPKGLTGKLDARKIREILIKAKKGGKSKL
#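 Biochemical qHTS of compounds, final roughly 60 µM downward over six points, against 10 nM purified firefly luciferase using Km concentrations of substrates (10 uM D-luciferin, 10 uM ATP) in Tris acetate pH 7.5 buffer; luminescence output.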
# SMN2 splice up = enhancers of SMN2 splice variant expression; 2.8% of 210,000 active; HEK293 SMN2-luciferase splicing reporter, luminescence, 30-36 h; AID 1458; Potency, µM (highest dose often 46.1 µM), without a hit: at the highest dose activity change, positive = activation, hits mostly activators; also: % of control where 0% means no effect; nearly all actives have a fitted effect of over 55% in size
#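 qHTS luciferase splicing reporter: luminescence rises when SMN2 exon 7 is included in transfected HEK293 cells. Compound exposure lasted 30-36 h at 37C, with 4.5 mM final sodium butyrate as control, followed by a ONE-Glo read.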
# Starred values were filed as active, the others as inactive; ? = inconclusive; . = no result given; [ ] = remark or other dose. Calls follow the shape of the dose curve; as a rule, active = well fitted curve in the direction sought with a large enough effect; inconclusive = small, poorly fitted or top-dose-only effect, or another doubt; inactive = no such curve, though single readings can be large; an effect the other way counts as inactive or inconclusive. Potency is read from the fitted curve at half-maximal effect.
SMILES,p53 reactivator,ELG1 genotox,Rab9 promoter act,NPC1 promoter act,FLuc modulator,SMN2 splice up
Cc1ccc(CNC(=O)C(=O)NCC2CCCN2S(=O)(=O)c2cccs2)cc1 (stereo not given),-8%,12%,-3%,2%,-3%,.
Cc1cccc(-n2ncc3c(N4CCC(C)CC4)ncnc32)c1,?,?,0.89µM*,1.1µM*,1.9µM*,2.5µM*
CN1/C(=C\C=C2/C(=O)Oc3ccccc3C2=O)C(C)(C)c2ccccc21,-2%,?,2.8µM*,?,?,?
Clc1cc(Cl)c2nc(N3CCCCC3)sc2c1,?,?,4µM*,2.8µM*,8.5µM*,?
O=C(Nc1ccc(-c2nc3cccnc3s2)cc1)c1cccnc1Cl,19%,0.82µM*,0.79µM*,0.32µM*,1.7µM*,.
Oc1cc2c(cc1O)[C@@H](c1ccccc1)CNCC2,12%,-2%,-3%,0%,4.8µM*,-29%
O=C(NCCc1nc2ccccc2[nH]1)C1CCC(=O)N(CCc2cccc(F)c2)C1 (stereo not given),-1%,1%,-2%,2%,0%,.
O=C(N/N=C/c1ccco1)c1ccncc1,0%,5%,-3%,1%,-5%,-9%
O=C(CCC1CCCC1)N1CCc2c([nH]c3ccccc23)C1c1ccc(Cl)cc1 (stereo not given),.,.,.,.,-6%,.
CC(C)Cn1c(=O)c2sccc2n2c(CCCC(=O)NCCc3ccccc3)nnc12,.,.,.,.,4%,.
Cc1ccccc1CSc1nnc(-c2ccncc2)o1,19%,12%,17%,9%,?,16%
CCCN(CCC)c1cc(C)nc2nc(-c3ccc(C(C)(C)C)cc3)nn12,.,.,.,.,-6%,4%
COc1ccc(-c2nc(C)c(CCNC(=O)c3cc(OC)c(OC)c(OC)c3)s2)cc1OC,.,.,.,.,-12%,.
O=C(O)c1cc(-c2ccc(Cl)s2)nc2ccccc12,-7%,-2%,4%,1%,15µM*,?
COc1ccc(-n2ncc3c(NCC4CCCO4)ncnc32)cc1 (stereo not given),10%,12%,0.89µM*,0.56µM*,11µM*,11µM*
CC(C)=CCN1CCN(Cc2cnc(N3CCOCC3)s2)CC1CCO (stereo not given),14%,?,2.8µM*,3.2µM*,2.1µM*,.
Cc1ccc(SCCc2cc[n+](CC(=O)c3ccccc3)cc2)cc1,8%,?,?,29%,19µM*,.
Oc1cccc2ccc(/C=C/c3ccccc3Cl)nc12,?,18µM*,4%,?,1.9µM*,.
CCOc1ccccc1OCCCOc1ccc([N+](=O)[O-])cc1Cl,-11%,0%,0%,-4%,9.5µM*,-23%
O=C(Nc1nccs1)c1ccc(-c2ccc(F)cc2)o1,18%,?,3.5µM*,2.2µM*,2.1µM*,11µM*
Cc1ccc(C)c(N2CCN(C(=O)Cn3nc(Cc4cccnc4)c4ccccc4c3=O)CC2)c1,.,.,.,.,-15%,-23%
Cc1ccc(-c2csc(NC(=O)CSc3nc4ccccc4o3)n2)cc1,?,?,25%,26%,.,14µM*
CCCCC(=O)N(Cc1ccc(-c2ccccc2-c2nn[nH]n2)cc1)C(C(=O)O)C(C)C (stereo not given),.,.,.,.,.,8%
O=S(=O)(c1cccc(-c2nnc(SCc3nc4ccccc4s3)o2)c1)N1CCOCC1,?,6%,?,?,19µM*,0%
O=C(Nc1ccc(Br)cc1)c1ccc2c(c1)OCO2,?,8.2µM*,0.71µM*,1µM*,2.1µM*,.
SMILES,p53 reactivator,ELG1 genotox,Rab9 promoter act,NPC1 promoter act,FLuc modulator,SMN2 splice up
COc1ccc(Cc2nc(-c3cccc(C)c3)no2)cc1,?,?,?,?,13µM*,24%
CN(C(=O)c1ccccc1)c1nc2ccccc2s1,?,?,0.56µM*,0.28µM*,0.85µM*,4.5µM*
CCN(CC)c1ncnc2c1cnn2Cc1ccc(C)cc1,-5%,-1%,-5%[1.84 µM],2%,5%,.
CC(NC(=O)CN1C(=O)COc2ccc(Cl)cc21)c1ccccc1 (stereo not given),.,.,.,.,-5%,-1%
O=C(NCc1ccccc1Cl)c1c2c(nc3ccccc13)C(=O)N(C1CCCCC1)C2,.,.,.,.,-10%,.
CC1CCN(C(=O)CSc2nnc3c(n2)[nH]c2ccc(F)cc23)CC1,3%,-10%,-15%,-4%,-1%,.
CC(C)Oc1ccc2c(=O)cc(-c3ccccc3)oc2c1,.,.,.,.,.,6.3µM*
CN(CC(=O)Nc1ccc(F)c(F)c1F)C(=O)c1ccc(-n2cncn2)c([N+](=O)[O-])c1,15%,-2%,-3%,1%,4%,.
CCCCCOc1ccc(C(=O)NC(CCC)C(=O)O)cc1 (stereo not given),3%,0%,5%,-2%,-13%,10%
Cc1ccc2cc(/C=N/NC(=O)[C@H](C)NC(=O)OC(C)(C)C)c(Cl)nc2c1,12%,-3%,0%,-2%,-2%,14%
O=C1C=CC2=C3c4cc(O)c(O)cc4C[C@@]3(O)COC2=C1,.,.,.,.,.,-20%
O=c1[nH]c(=O)n(C2CCCCC2)c(O)c1C1=Nc2ccccc2SC(c2ccc(Cl)cc2)C1 (stereo not given),.,.,.,.,-2%,.
CC(=O)c1ccc(OCc2cc(C(=O)NCCN3CCCC(O)C3)no2)cc1 (stereo not given),9%,-1%,-1%,-3%,4%,.
O=C(Nc1cccc([N+](=O)[O-])c1)c1ccc(-c2ccccc2)cc1,10%,5%,26%,12%,-16%,2%
CCc1ccc(-c2cc(C(=O)Nc3c(C)n(C)n(-c4ccccc4)c3=O)c3ccccc3n2)s1,6%,-8%,5%,1%,12µM*,-10%
Cc1ccccc1OCCn1c(=O)sc2ccccc21,-10%,1%,0%,0%,-20%,-30%
Cc1ccc(NC(=S)Nc2ccccn2)c(C)c1,10%,?,2.8µM*,?,8.5µM*,.
Cc1ccc(NC(=O)N2CCC(N3CCN(Cc4ccccc4)C(=O)C3=O)CC2)cc1Cl,.,.,.,.,0%,.
O=C(Nc1ccc(Cl)c(Cl)c1)c1ccc2c(c1)OCO2,.,4.6µM*,0.56µM*,0.79µM*,1.5µM*,.
c1ccc(C2=Nn3c(nnc3-c3n[nH]c4c3CCC4)SC2)cc1,-14%,23µM*,3%,-7%,-1%,?
O=C(Nc1cccc(NC(=O)c2ccc(-c3cccc(Br)c3)o2)c1)c1ccco1,-2%,-12%,1%,6%,?,-29%
O=C(NCCSc1ccc(Cl)cc1)c1ccc(CN2CCOCC2)cc1,-2%,-3%,-6%,-4%,-8%,.
COc1cccc(NC(=O)CCC(=O)Nc2cccc(OC)c2)c1,-4%,2%,6%,2%,-1%,-14%
NNC(=O)c1ccc(Cn2cc(Cl)cn2)o1,-1%,0%,-1%,-5%,-16%,.
CC(C)(C)NC(=O)CN(C(=O)CCC(=O)Nc1nccs1)c1ccc2c(c1)OCCO2,-8%,-1%,-1%,0%,0%,.
